Inconclusive results are not listed. Where a call stands in place of a potency, no number is given. Active and inactive are the calls of the source. Calls follow the shape of the dose curve; as a rule, active = well fitted curve in the direction sought with a large enough effect; inconclusive = small, poorly fitted or top-dose-only effect, or another doubt; inactive = no such curve, though single readings can be large or run the other way.

The nature of this assay: Secondary Assay for Inhibitors of Human Cdc-like kinase 4 (Clk4): HEK-293 Cell Viability Assay.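 Also: cytotoxic hits lower the ATP light signal so activity reflects loss of viability.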 The note with it: HEK-293 viability, ATP luminescence (CellTiter-Glo), 24/48 h; series mostly up to 46.1 µM. As to the method: NIH Molecular Libraries Probe Production Centers Network [MLPCN] NIH Chemical Genomics Center [NCGC] MLPCN Grant: 1R03MH084827-01 Assay Submitter (PI): Tom Misteli NCGC Assay Overview: Cytotoxicity of the active compounds in the Clk4 screens was assessed using the CellTiter-Glo Luminescent Cell Viability Assay kit (Promega, USA) in the HEK-293 (ATCC) cell line. CellTiter-Glo measures the intracellular ATP present in metabolically active cells using Ultra-Glo as the luciferase to detect ATP levels. In brief, the luciferase in the buffer catalyzes the oxidation of luciferin to oxyluciferin and light which is dependent on ATP. […] Wells treated with various concentrations of cycloheximide (Sigma) and DMSO, and wells with media alone were used as positive and negative controls, respectively. […] [1] http://www.promega.com/tbs/tb288/tb288.pdf
NCGC Assay Protocol Summary: HEK-293 cells were grown in a flask up to 80% confluence. Cells were trypsinized, washed, and resuspended in MEM Eagle + 10% FBS + 1% pen-strep media at a concentration of 120 cells/uL. Five uL/well of cell solution was dispensed into a 1536-well assay plates (Greiner, solid white medium-binding plates) with Aurora Discovery BioRAPTR Flying Reagent Dispenser (FRD; Beckton-Dickenson). Cells were pre-incubated at 37 degree Celsius, 5% CO2 for four hours. Compound and control solutions (23nL) were then transferred to the assay plate using the Kalypsys 1536-pin tool. Assay plates were re- incubated at 37 degree Celsius, 5% CO2. After 24 or 48 hours, five uL of CellTiter Glo detection reagent was added. Luminescence signal was read with Perkin Elmer ViewLux plate reader after 30 min room temperature incubation.
On the technique in general: In ATP-based viability assays light output follows the ATP content of the culture.
With `Cc1cccc(CNc2ncnc3ccc(-c4cccc(C)c4)cc23)c1`, the Potency entry is “inactive”. In the case of `c1cncc(CNc2ncnc3ccc(-c4ccc5c(c4)OCO5)cc23)c1` it was “inactive”; in that of `Cc1cccc(CNc2ncnc3ccc(-c4cccnc4)cc23)c1`, “inactive”; in that of `c1nc(NCc2ccc3c(c2)OCO3)c2cc(-c3ccc4c(c3)OCCO4)ccc2n1`, “inactive”. In the case of `c1cncc(CNc2ncnc3ccc(-c4ccco4)cc23)c1` it was “inactive”; in that of `O=C(O)c1ccc(-c2ccc3ncnc(N4CCOCC4)c3c2)o1`, “inactive”; in that of `c1nc(NCC2CCCC2)c2cc(-c3ccc4c(c3)OCO4)ccc2n1`, “inactive”.

As for `Fc1cccc(CNc2ncnc3ccc(-c4cccc(Cl)c4)cc23)c1`, the Potency entry was “inactive”. With `CCN(Cc1cccs1)c1ncnc2ccc(-c3ccc4c(c3)OCO4)cc12` the entry was “inactive”; with `c1cncc(CNc2ncnc3ccc(-c4ccc5c(c4)OCCO5)cc23)c1`, “inactive”. With `Fc1cccc(CNc2ncnc3ccc(-c4ccc5c(c4)OCO5)cc23)c1` the entry was “inactive”; with `c1csc(CNc2ncnc3ccc(-c4ccc5c(c4)OCO5)cc23)c1`, “inactive”; with `CS(=O)(=O)CCNCc1ccc(-c2ccc3ncnc(Nc4ccc(OCc5cccc(F)c5)c(Cl)c4)c3c2)o1`, “inactive”.

Take `Cc1cccc(CNc2ncnc3ccc(-c4ccccc4Cl)cc23)c1`: the Potency result is “inactive”. With `CCn1cnc(CCN(C)c2ncnc3ccc(-c4ccc5c(c4)OCO5)cc23)c1` the entry was “inactive”. In the case of `c1coc(CNc2ncnc3ccc(-c4ccc5c(c4)OCO5)cc23)c1` it was “inactive”; in that of `O=C(O)c1ccc(-c2ccc3ncnc(NCc4nccs4)c3c2)o1`, “inactive”. On to `Cc1cccc(CNc2ncnc3ccc(-c4ccc5c(c4)OCCO5)cc23)c1`, for which the Potency result is “inactive”. In the case of `COc1cccc(-c2ccc3ncnc(NCc4cccc(F)c4)c3c2)c1` it was “inactive”.

Turning to `CCNC(=O)c1ccc(-c2ccc3ncnc(NCCc4cnc[nH]4)c3c2)o1`, the Potency entry was “inactive”.

Consider `COc1cccc(-c2ccc3ncnc(NCc4ccc5c(c4)OCO5)c3c2)c1`, for which the Potency entry was “inactive”. In the case of `CC(=O)c1ccc(-c2ccc3ncnc(NCc4ccc(C)o4)c3c2)o1` it was “inactive”; in that of `CN(CC1CCCO1)c1ncnc2ccc(-c3ccc4c(c3)OCO4)cc12` (stereo not given), “inactive”. With `Cc1csc(CNc2ncnc3ccc(-c4ccc5c(c4)OCCO5)cc23)c1` the entry was “inactive”; with `COc1cccc(-c2ccc3ncnc(NCc4cc(C)cs4)c3c2)c1`, “inactive”; with `Cc1nc(C)c(-c2ccc3ncnc(NCCc4cnc[nH]4)c3c2)s1`, “inactive”. For `C[C@@H](O)c1ccc(-c2ccc3ncnc(NCc4cccs4)c3c2)o1`, the Potency entry was “inactive”. In the case of `Clc1ccccc1-c1ccc2ncnc(NCc3cccnc3)c2c1` it was “inactive”; in that of `Cc1csc(CNc2ncnc3ccc(-c4ccc5c(ccn5C)c4)cc23)c1`, “inactive”.

On to `Clc1ccccc1-c1ccc2ncnc(NCc3ccc4c(c3)OCO4)c2c1`, for which the Potency entry is “inactive”.

Regarding `Cn1cnc(CCNc2ncnc3ccc(-c4ccc5c(c4)OCO5)cc23)c1`, the Potency entry is “inactive”. Take `Cc1cccc(-c2ccc3ncnc(NCc4cc(C)cs4)c3c2)c1`: the Potency entry is “inactive”. On to `Cc1nc(CNc2ncnc3ccc(-c4sc(C)nc4C)cc23)cs1`, for which the Potency result is “inactive”.

`c1cncc(CNc2ncnc3ccc(-c4cccnc4)cc23)c1`: the Potency entry is “inactive”. In the case of `Cc1ccsc1CNc1ncnc2ccc(-c3ccc4c(c3)OCO4)cc12` it was “inactive”. With `Cc1ccc(CNc2ncnc3ccc(-c4ccoc4C)cc23)o1`, the Potency entry was “inactive”.

Take `Cc1occc1CNc1ncnc2ccc(-c3ccc4c(c3)OCO4)cc12`: the Potency result was “inactive”. With `CCOC(=O)c1ccoc1-c1ccc2ncnc(NCc3ccc(C)o3)c2c1` the entry was “inactive”; with `c1nc(NCCc2cnc[nH]2)c2cc(-c3ccoc3)ccc2n1`, “inactive”. As to `c1coc(CCNc2ncnc3ccc(-c4ccc5c(c4)OCO5)cc23)c1`, the Potency result is “inactive”.

These data come from PubChem BioAssay AID504534 (National Center for Advancing Translational Sciences (NCATS), 2011).
